For some assays here: Results with a measured potency or affinity are listed apart. The source made the active and inactive calls. Unless noted, the rule behind the calls is not given here.
How the values were obtained:
[1] = antimalarial activity against Dd2 strain (AID 2302;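 active = growth inhibition above 50% at the single 2 µM test dose, taken to imply half-maximal potency below 2 µM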;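 note: 0% = DMSO untreated growth and 100% = chloroquine plus artemisinin killed control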); conditions: P. falciparum Dd2 in RBCs, LDH growth readout, 72 h; at 2 µM; active compounds read high
[2] = HepG2 cytotoxicity, primary screen, cytotoxicity control for P. falciparum antimalarial project, cell-based, ATP luminescence (AID 2303;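 active = inhibition above 50%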;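 note: 0% = DMSO wells and 100% = digitonin-killed cells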); conditions: HepG2 viability, 24-48 h, at 10 µM, active compounds read high
[3] = biological target: L-lactate dehydrogenase (Plasmodium falciparum (isolate CDC / Honduras)) (UniProt Q27743); test: PfLDH activity inhibition – cell lysate, 3D7 strain, counter-screen for P. falciparum growth inhibition project (AID 2304);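 note: 0% = vehicle and 100% = reference inhibitor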; conditions: P. falciparum 3D7 crude extract, LDH APAD/NBT absorbance; at 2 µM; active compounds read high
[4] = inhibition of 3D7 malaria parasite growth – strain 3D7 (AID 2306);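 note: 0% = DMSO wells and 100% = chloroquine plus artemisinin control wells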; conditions: P. falciparum 3D7 erythrocytic growth, LDH absorbance, 72 h; at 2 µM; active compounds read high
[5] = biological target: Calcium-dependent protein kinase 1 (Plasmodium falciparum (isolate 3D7)) (UniProt P62344); test: PfCDPK1 kinase inhibitors, biochemical, TCAMS library (AID 1159585; cut-off not given, nearly all actives have IC50 up to about 0.98 µM;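 note: inhibitors leave more ATP so luminescence rises with inhibition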); conditions: recombinant PfCDPK1, Kinase-Glo ATP depletion luminescence
[6] = biological target: Plasmodium falciparum protein kinase 6 (PK6, PF3D7_1337100) (UniProt Q8IDW1); test: PfPK6 kinase inhibitors, biochemical, TCAMS library (AID 1159586); conditions: recombinant PfPK6, Kinase-Glo ATP depletion luminescence
[7] = biological target: Protein kinase 7 (PK7), Plasmodium falciparum 3D7 (PF3D7_0213400) (UniProt Q7YTF7); test: inhibition of Plasmodium PK7 catalytic activity – biochemical, TCAMS antimalarial set, Kinase-Glo luminescence (AID 1159587); conditions: recombinant PfPK7, Kinase-Glo ATP depletion luminescence
[8] = biological target: Calcium-dependent protein kinase 4 (Plasmodium falciparum (isolate 3D7)) (UniProt Q8IBS5); test: PfCDPK4 kinase inhibitors, biochemical, TCAMS library (AID 1159588; cut-off not given, nearly all actives have IC50 up to about 0.91 µM); conditions: recombinant PfCDPK4, Kinase-Glo ATP depletion luminescence
Chain of Calcium-dependent protein kinase 4 (Plasmodium falciparum (isolate 3D7)) (Q8IBS5 whole entry, looked up): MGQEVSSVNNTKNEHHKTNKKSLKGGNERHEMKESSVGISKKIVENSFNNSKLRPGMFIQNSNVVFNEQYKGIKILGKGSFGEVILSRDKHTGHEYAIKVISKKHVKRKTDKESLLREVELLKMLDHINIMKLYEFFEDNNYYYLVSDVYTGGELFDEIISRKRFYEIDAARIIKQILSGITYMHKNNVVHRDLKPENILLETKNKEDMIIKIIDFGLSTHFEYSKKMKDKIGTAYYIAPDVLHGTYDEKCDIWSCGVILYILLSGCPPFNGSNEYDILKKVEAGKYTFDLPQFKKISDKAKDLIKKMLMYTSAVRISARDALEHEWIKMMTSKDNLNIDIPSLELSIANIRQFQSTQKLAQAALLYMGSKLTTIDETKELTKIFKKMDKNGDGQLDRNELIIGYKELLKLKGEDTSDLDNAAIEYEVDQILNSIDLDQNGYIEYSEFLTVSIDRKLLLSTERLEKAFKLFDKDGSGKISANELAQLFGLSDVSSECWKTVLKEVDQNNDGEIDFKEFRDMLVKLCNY

Chain of Protein kinase 7 (PK7), Plasmodium falciparum 3D7 (PF3D7_0213400) (Q7YTF7 1-343): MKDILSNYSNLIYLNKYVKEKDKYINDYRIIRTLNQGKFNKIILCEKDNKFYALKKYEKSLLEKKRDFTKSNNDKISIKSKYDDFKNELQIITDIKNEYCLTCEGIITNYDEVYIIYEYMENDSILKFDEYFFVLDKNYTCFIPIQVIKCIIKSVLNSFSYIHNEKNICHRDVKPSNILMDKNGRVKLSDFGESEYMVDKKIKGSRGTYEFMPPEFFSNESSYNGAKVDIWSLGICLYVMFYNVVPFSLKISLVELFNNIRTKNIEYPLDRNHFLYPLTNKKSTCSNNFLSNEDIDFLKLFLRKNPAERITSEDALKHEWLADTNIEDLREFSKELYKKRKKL
Chain of L-lactate dehydrogenase (Plasmodium falciparum (isolate CDC / Honduras)) (Q27743 whole entry, looked up): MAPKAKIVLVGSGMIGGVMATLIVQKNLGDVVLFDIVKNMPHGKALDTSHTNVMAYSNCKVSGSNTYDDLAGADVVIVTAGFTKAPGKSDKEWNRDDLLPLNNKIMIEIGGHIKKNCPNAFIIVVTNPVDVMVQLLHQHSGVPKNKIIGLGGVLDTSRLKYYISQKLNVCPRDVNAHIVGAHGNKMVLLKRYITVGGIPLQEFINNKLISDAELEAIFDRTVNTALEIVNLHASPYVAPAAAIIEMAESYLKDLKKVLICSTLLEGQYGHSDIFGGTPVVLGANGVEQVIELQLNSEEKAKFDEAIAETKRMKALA
Chain of Calcium-dependent protein kinase 1 (Plasmodium falciparum (isolate 3D7)) (P62344 whole entry, looked up): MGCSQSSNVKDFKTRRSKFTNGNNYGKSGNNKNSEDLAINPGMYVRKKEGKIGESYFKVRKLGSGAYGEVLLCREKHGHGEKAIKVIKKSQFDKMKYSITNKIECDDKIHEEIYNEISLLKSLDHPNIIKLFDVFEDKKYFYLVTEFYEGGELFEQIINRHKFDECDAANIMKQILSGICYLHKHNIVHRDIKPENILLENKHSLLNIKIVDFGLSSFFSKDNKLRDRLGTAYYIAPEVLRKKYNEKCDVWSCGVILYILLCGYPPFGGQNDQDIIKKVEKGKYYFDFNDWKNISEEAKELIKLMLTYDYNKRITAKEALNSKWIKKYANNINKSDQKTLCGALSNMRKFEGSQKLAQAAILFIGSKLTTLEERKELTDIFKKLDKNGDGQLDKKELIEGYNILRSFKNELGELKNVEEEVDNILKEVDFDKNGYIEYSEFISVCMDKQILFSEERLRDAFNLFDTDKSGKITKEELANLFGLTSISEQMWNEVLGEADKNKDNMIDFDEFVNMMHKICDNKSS
Chain of Plasmodium falciparum protein kinase 6 (PK6, PF3D7_1337100) (Q8IDW1 1-305): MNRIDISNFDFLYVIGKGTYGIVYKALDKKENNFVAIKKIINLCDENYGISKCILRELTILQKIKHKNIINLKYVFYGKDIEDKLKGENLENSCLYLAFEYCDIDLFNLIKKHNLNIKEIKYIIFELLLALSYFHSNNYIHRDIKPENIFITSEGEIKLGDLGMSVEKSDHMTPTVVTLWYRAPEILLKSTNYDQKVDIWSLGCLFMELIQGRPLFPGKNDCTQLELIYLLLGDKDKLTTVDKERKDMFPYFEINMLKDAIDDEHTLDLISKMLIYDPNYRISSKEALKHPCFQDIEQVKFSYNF

c1cc(CNC2Cc3ccc(-c4cccs4)cc3C2)cc(-n2ccnc2)c1 (stereo not given)
inactive: inhibition [2] 0% | inhibition [3] -1% | outcome [5] | outcome [6] | outcome [7] | outcome [8]
active: growth inhibition [1] 63% | growth inhibition [4] 100%

CCCc1ccc(Nc2nc(C)cc(N(CC)CCCN3CCCCC3)n2)cc1
inactive: inhibition [2] 48% | inhibition [3] 5% | outcome [5] | outcome [6] | outcome [7] | outcome [8]
active: growth inhibition [1] 95% | growth inhibition [4] 101%

CCCN(CCC)CC(O)COc1ccccc1C(=O)Nc1ccccc1 (stereo not given)
active: growth inhibition [1] 95% | growth inhibition [4] 92%
inactive: inhibition [2] 6% | inhibition [3] -2% | outcome [5] | outcome [6] | outcome [7] | outcome [8]

COc1ccc2nc3cc(Cl)ccc3c(NCCCCCCNc3c4ccc(Cl)cc4nc4ccc(OC)cc34)c2c1
active: growth inhibition [1] 79% | growth inhibition [4] 96%
inactive: inhibition [2] 20% | inhibition [3] -5% | outcome [5] | outcome [6] | outcome [7] | outcome [8]

Cc1c(C)c2c(c(C)c1O)CC[C@](C)(C(=O)N1CCC(CCN3CCC(c4c[nH]c5ccccc45)CC3)CC1)O2
active: growth inhibition [1] 74% | growth inhibition [4] 99%
inactive: inhibition [2] 31% | inhibition [3] 0% | outcome [5] | outcome [6] | outcome [7] | outcome [8]

CC(C)c1ccc(NC(=O)N2CCc3ccc(OCCN(C(C)C)C(C)C)cc32)c(Br)c1
active: growth inhibition [4] 86%
inactive: growth inhibition [1] 5% | inhibition [2] 6% | inhibition [3] 2% | outcome [5] | outcome [6] | outcome [7] | outcome [8]

Cc1[nH]c(C)c(-c2ccc(-c3ccc(OC(F)(F)F)cc3)cc2)c(=O)c1Br
inactive: inhibition [2] 33% | inhibition [3] -3% | outcome [5] | outcome [6] | outcome [7] | outcome [8]
active: growth inhibition [1] 97% | growth inhibition [4] 96%

COc1cccc2cc(C(=O)N[C@@H](CC(C)C)C(=O)NC3CC[C@@H](C)N(C(=O)Nc4ccncc4)CC3=O)oc12 (stereo not given in full)
inactive: inhibition [2] 7% | inhibition [3] -7% | outcome [5] | outcome [6] | outcome [7] | outcome [8]
active: growth inhibition [1] 90% | growth inhibition [4] 95%

Cc1cc(N2CCCC2)nc(Nc2ccc(NC(=O)c3ccccc3F)cc2)n1
active: growth inhibition [4] 98%
inactive: growth inhibition [1] 44% | inhibition [2] 36% | inhibition [3] -3% | outcome [5] | outcome [6] | outcome [7] | outcome [8]

Cc1cnc(-c2ccc(NC(=O)c3coc4ccc(N5C[C@@H](C)N(C)[C@@H](C)C5)cc34)cc2)o1
inactive: growth inhibition [1] 39% | inhibition [2] 18% | inhibition [3] 1% | outcome [5] | outcome [6] | outcome [7] | outcome [8]
active: growth inhibition [4] 96%

c1cc2nc(CCc3nc4ccc(C5=N[C@H]6CCCC[C@H]6N5)cc4[nH]3)[nH]c2cc1C1=N[C@@H]2CCCC[C@@H]2N1
active: growth inhibition [1] 96% | growth inhibition [4] 93%
inactive: inhibition [2] 3% | inhibition [3] -2% | outcome [5] | outcome [6] | outcome [7] | outcome [8]

Cc1ccc2c(NN=Cc3ccccc3[N+](=O)[O-])cc(C)nc2c1
inactive: inhibition [2] 13% | inhibition [3] 4% | outcome [5] | outcome [6] | outcome [7] | outcome [8]
active: growth inhibition [1] 100% | growth inhibition [4] 102%

O=C(Nc1ccc(OC2CCN(Cc3ccco3)CC2)c(Cl)c1)c1ccc2ncccc2c1
inactive: growth inhibition [1] 40% | inhibition [2] -5% | inhibition [3] -4% | outcome [5] | outcome [6] | outcome [7] | outcome [8]
active: growth inhibition [4] 97%

CS(=O)(=O)NCCCNCc1cccc(-c2cccc(-c3nc4ccc(C(F)(F)F)cc4[nH]3)c2)c1
active: growth inhibition [1] 100% | growth inhibition [4] 99%
inactive: inhibition [2] 17% | inhibition [3] 5% | outcome [5] | outcome [6] | outcome [7] | outcome [8]

Cc1ccccc1C1CCN(C2CCC(NC(=O)C3=Cc4cc(Cl)ccc4OC3)CC2)CC1 (stereo not given)
active: growth inhibition [1] 99% | inhibition [2] 51% | growth inhibition [4] 100%
inactive: inhibition [3] 0% | outcome [5] | outcome [6] | outcome [7] | outcome [8]

CCc1cc2c(Sc3nnc(N)s3)ncnc2s1
inactive: inhibition [2] -20% | inhibition [3] -4% | outcome [5] | outcome [6] | outcome [7] | outcome [8]
active: growth inhibition [1] 65% | growth inhibition [4] 99%

CCCCCCN1CCC(NCc2cccc(C(F)(F)F)c2)CC1
inactive: inhibition [2] 18% | inhibition [3] -6% | outcome [5] | outcome [6] | outcome [7] | outcome [8]
active: growth inhibition [1] 82% | growth inhibition [4] 103%

CCOc1ccc2c(NN=Cc3cccc(OC)c3)cc(C)nc2c1
inactive: inhibition [2] 38% | inhibition [3] -5% | outcome [5] | outcome [6] | outcome [7] | outcome [8]
active: growth inhibition [1] 81% | growth inhibition [4] 97%

COc1ccc(COc2c(OC)cc(Cc3cnc(N)nc3N)cc2OC)cc1
inactive: growth inhibition [1] 23% | inhibition [2] 5% | inhibition [3] 1% | outcome [5] | outcome [6] | outcome [7] | outcome [8]
active: growth inhibition [4] 90%

Cc1nc2c(-n3cc(Cn4ccnc4)c4ccccc43)ncnc2n1-c1ccc(Cl)cc1Cl
active: growth inhibition [4] 89%
inactive: growth inhibition [1] 29% | inhibition [2] 16% | inhibition [3] -5% | outcome [5] | outcome [6] | outcome [7] | outcome [8]

CCCCSc1ccc2nc(-c3c[nH]c4ccc(C#N)cc34)cn2c1
active: growth inhibition [4] 94%
inactive: growth inhibition [1] 37% | inhibition [2] 3% | inhibition [3] 3% | outcome [5] | outcome [6] | outcome [7] | outcome [8]

O=C(N[C@@H](CC1CCCCC1)C(=O)NC1CCCCCC1)c1ccc(O)c(-c2ccc(Cl)c(Cl)c2)c1
inactive: inhibition [2] -3% | inhibition [3] -2% | outcome [5] | outcome [6] | outcome [7] | outcome [8]
active: growth inhibition [1] 100% | growth inhibition [4] 99%

O=C(Nc1cccc(CN2CCCN(Cc3ccc(O)cc3)CC2)c1)c1ccc(Br)cc1
active: growth inhibition [1] 54% | growth inhibition [4] 94%
inactive: inhibition [2] 19% | inhibition [3] -2% | outcome [5] | outcome [6] | outcome [7] | outcome [8]

CC(=O)Nc1ccc(S(=O)(=O)Nc2ccc(Nc3nc(C)cc(N(C)C)n3)cc2)cc1
inactive: growth inhibition [1] 22% | inhibition [2] -2% | inhibition [3] -1% | outcome [5] | outcome [6] | outcome [7] | outcome [8]
active: growth inhibition [4] 100%

CCCCOc1ccc(CNCCCCCCNCc2ccc(OCCCC)c3ccccc23)c2ccccc12
inactive: growth inhibition [1] 49% | inhibition [3] 2% | outcome [5] | outcome [6] | outcome [7] | outcome [8]
active: inhibition [2] 100% | growth inhibition [4] 81%

COC(=O)c1ccc(NC(=O)c2ccc(CCN3CCC(c4nc(COCC(F)(F)F)c(-c5ccc(F)cc5)o4)CC3)cc2)cc1
active: growth inhibition [4] 89%
inactive: growth inhibition [1] 37% | inhibition [2] 22% | inhibition [3] -5% | outcome [5] | outcome [6] | outcome [7] | outcome [8]

CC1CCC(C(C)C)C(OC(=O)CSc2nnc3c(n2)[nH]c2ccccc23)C1 (stereo not given)
active: growth inhibition [1] 74% | growth inhibition [4] 88%
inactive: inhibition [2] -5% | inhibition [3] -2% | outcome [5] | outcome [6] | outcome [7] | outcome [8]

COc1ccccc1NC(=O)OC(COc1ccc(N)cc1)CN1CC=C(c2ccccc2)CC1 (stereo not given)
active: growth inhibition [1] 81% | growth inhibition [4] 90%
inactive: inhibition [2] 16% | inhibition [3] 3% | outcome [5] | outcome [6] | outcome [7] | outcome [8]

N#CCCN1CCN(Cc2ccc(-c3cccc(-c4nc5ccc(F)cc5[nH]4)c3)cc2)CC1
active: growth inhibition [4] 91%
inactive: growth inhibition [1] 17% | inhibition [2] 16% | inhibition [3] 0% | outcome [5] | outcome [6] | outcome [7] | outcome [8]

CCC(CC)N1CCN(CC(=O)Nc2ccc([N+](=O)[O-])cc2C(=O)Nc2cccc(OC)c2)CC1
active: growth inhibition [4] 100%
inactive: growth inhibition [1] 35% | inhibition [2] 35% | inhibition [3] 0% | outcome [5] | outcome [6] | outcome [7] | outcome [8]

Cc1cc(NN=Cc2ccc(F)cc2)c2ccc(F)cc2n1
inactive: growth inhibition [1] 30% | inhibition [2] -7% | inhibition [3] 0% | outcome [5] | outcome [6] | outcome [7] | outcome [8]
active: growth inhibition [4] 99%

O=C(Nc1cccc(-c2cc(-c3c(Cl)cccc3Cl)no2)c1)c1cnc2ccccc2c1
inactive: growth inhibition [1] 34% | inhibition [2] -6% | inhibition [3] -3% | outcome [5] | outcome [6] | outcome [7] | outcome [8]
active: growth inhibition [4] 87%

COc1cccc(OCC2CCCN(CCCCNC(=O)c3ccc(NC(=O)c4ccc(Cl)cc4)cc3)C2)c1 (stereo not given)
inactive: growth inhibition [1] 49% | inhibition [2] 33% | inhibition [3] 7% | outcome [5] | outcome [6] | outcome [7] | outcome [8]
active: growth inhibition [4] 100%

COC(=O)Cn1c2ccccc2c2c(N)c(C(=O)OC)c(C)nc21
active: growth inhibition [4] 93%
inactive: growth inhibition [1] 1% | inhibition [2] 0% | inhibition [3] 4% | outcome [5] | outcome [6] | outcome [7] | outcome [8]

Oc1ccc(CCNCCCCCCNCCc2ccc(Cl)cc2)c(Cl)c1O
inactive: growth inhibition [1] 30% | inhibition [2] 23% | inhibition [3] -7% | outcome [5] | outcome [6] | outcome [7] | outcome [8]
active: growth inhibition [4] 100%

O=C(Nc1ccccc1)N(Cc1ccc(-c2cccc(CNCc3ccc4c(c3)OCO4)c2)cc1)C1CCN(Cc2ccccc2)CC1
inactive: inhibition [2] 29% | inhibition [3] -1% | outcome [5] | outcome [6] | outcome [7] | outcome [8]
active: growth inhibition [1] 65% | growth inhibition [4] 100%

COc1ccc(CCON2C(N)=NC(N)=NC2(C)C)cc1OC
active: growth inhibition [1] 93% | inhibition [2] 64% | growth inhibition [4] 96%
inactive: inhibition [3] 2% | outcome [5] | outcome [6] | outcome [7] | outcome [8]

Nc1nc(-c2ccccn2)nc(-n2nc(-c3cccc(C(F)(F)F)c3)cc2N)n1
active: growth inhibition [1] 74% | growth inhibition [4] 87%
inactive: inhibition [2] 14% | inhibition [3] -5% | outcome [5] | outcome [6] | outcome [7] | outcome [8]

CN1CCC(N2CCN(Cc3cccc(-c4cccc(-c5nc6ccccc6[nH]5)c4)c3)CC2)CC1
active: growth inhibition [1] 100% | growth inhibition [4] 100%
inactive: inhibition [2] 19% | inhibition [3] -1% | outcome [5] | outcome [6] | outcome [7] | outcome [8]

CN1CCN(C(C(=O)NCc2cc(Cl)cc(Cl)c2)c2ccc(NC(=O)Nc3ccccc3)cc2)CC1 (stereo not given)
active: growth inhibition [4] 98%
inactive: growth inhibition [1] 43% | inhibition [2] 23% | inhibition [3] -5% | outcome [5] | outcome [6] | outcome [7] | outcome [8]
